Each compound was assayed on HepG2 (assay: GSK_TCMDC: Percent inhibition of human HepG2 cell line. Test compounds present at 10uM.).
Assay type: functional
For `O=S(=O)(c1cccc2cccnc12)N1CCN(C2CCCCC2)CC1`, the Inhibition was 15%.
For `COc1cc(NC(=O)CCCCCCCN2CCN(C)CC2)c2ncccc2c1`, the Inhibition was 2%.
`O=C1C[C@@H]([S+]([O-])Cc2nccs2)N1CCOCCCCCCc1ccc(Cl)cc1` (stereo partly drawn) showed an Inhibition of 0%.

From ChEMBL document CHEMBL1157539, “Thousands of chemical starting points for antimalarial lead identification” (Nature, 2010)
